These results are taken from ChEMBL document CHEMBL3988442, “University of Dundee, Small-Polar-MMV Screening Library” (2021).

Holding throughout (design): scale not given: direction of the effect not stated beside the values
In assay [1] the target is Protein translocase subunit SecA (Escherichia coli (strain K12)) (UniProt P10408). In words: Assay to Identify E. coli SecA ATPase Inhibitors. In kind it is functional. To be noted: 30 µM.
The target of assay [2] is T1, Ubiquitin-activating enzyme e1, putative (Leishmania donovani (strain BPK282A1)) (UniProt E9BSI1).
T1 sequence (whole entry): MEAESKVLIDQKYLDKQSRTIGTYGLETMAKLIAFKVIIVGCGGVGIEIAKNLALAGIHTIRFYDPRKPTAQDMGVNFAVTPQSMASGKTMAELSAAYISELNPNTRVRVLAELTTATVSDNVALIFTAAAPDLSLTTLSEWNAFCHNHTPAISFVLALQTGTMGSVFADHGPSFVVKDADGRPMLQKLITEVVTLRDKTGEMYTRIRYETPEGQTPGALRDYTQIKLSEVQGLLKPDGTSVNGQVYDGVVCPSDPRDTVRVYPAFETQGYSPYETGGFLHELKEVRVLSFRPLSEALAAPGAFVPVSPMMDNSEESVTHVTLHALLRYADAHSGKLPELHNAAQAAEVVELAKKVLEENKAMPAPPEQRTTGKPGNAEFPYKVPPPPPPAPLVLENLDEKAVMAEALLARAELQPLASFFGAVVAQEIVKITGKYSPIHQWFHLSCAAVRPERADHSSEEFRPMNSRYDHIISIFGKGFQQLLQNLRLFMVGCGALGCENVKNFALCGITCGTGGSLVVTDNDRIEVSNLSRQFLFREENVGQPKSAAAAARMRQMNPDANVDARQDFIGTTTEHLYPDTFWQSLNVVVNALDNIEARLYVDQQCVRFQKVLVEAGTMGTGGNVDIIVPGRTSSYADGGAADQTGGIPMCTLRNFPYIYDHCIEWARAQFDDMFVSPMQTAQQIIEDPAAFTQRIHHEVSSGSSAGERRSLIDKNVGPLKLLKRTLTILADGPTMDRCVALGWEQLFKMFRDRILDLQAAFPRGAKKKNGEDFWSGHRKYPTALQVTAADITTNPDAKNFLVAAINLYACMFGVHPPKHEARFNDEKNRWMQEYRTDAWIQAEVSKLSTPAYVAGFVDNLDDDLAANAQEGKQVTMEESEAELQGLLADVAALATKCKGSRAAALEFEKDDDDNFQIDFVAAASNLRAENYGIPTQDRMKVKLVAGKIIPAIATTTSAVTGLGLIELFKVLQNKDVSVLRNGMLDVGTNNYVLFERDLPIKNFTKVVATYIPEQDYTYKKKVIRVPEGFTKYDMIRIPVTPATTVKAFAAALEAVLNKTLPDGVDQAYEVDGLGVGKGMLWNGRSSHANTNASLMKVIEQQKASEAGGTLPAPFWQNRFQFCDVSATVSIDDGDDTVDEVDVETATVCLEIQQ
The assay can be described thus: Leishmania donovani Ubiquitin Activating Enzyme (LdE1). Format: functional. To be noted: 30 µM.

Assay [3] concerns the target AMP-activated protein kinase, AMPK (Homo sapiens) (UniProt P54646+O43741+P54619+Q9UGJ0+Q9Y478+Q13131+Q9UGI9). The assay can be described thus: AMP-dependent Kinase enzyme assay. An in vitro enzyme assay that detects ADP turnover that is directly proportional to AMPK activity. This uses naive AMPK that is activated during the assay with MK-8722. Format: functional. Conditions: 30 µM.

Assay [4] deals with Sialic acid-binding Ig-like lectin 9 (Homo sapiens) (UniProt Q9Y336). In words: Hs-Siglec9 ALPHAscreen SOP 20170721. To be noted: 10 µM.
Sialic acid-binding Ig-like lectin 9 (Homo sapiens), sequence (Q9Y336 whole entry): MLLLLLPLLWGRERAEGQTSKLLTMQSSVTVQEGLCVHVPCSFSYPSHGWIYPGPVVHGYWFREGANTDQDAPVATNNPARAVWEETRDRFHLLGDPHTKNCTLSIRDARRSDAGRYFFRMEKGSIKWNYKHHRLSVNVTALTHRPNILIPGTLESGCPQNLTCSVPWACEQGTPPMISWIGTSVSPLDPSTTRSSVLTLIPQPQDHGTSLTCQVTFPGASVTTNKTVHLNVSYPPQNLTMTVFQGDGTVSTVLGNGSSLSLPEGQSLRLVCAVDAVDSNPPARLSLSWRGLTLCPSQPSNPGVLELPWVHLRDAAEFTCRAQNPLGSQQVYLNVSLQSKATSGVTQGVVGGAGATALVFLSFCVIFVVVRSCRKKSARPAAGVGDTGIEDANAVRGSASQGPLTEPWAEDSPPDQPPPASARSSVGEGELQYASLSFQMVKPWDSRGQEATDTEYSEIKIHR
Assay [5] deals with Trypanosoma cruzi. In words: Trypanosoma cruzi phosphomannomutase and mannose-1-phosphate guanylyltransferase assay. In kind it is functional. To be noted: 10 µM.
For assay [6], the target named is T2, Arginase-2, mitochondrial (Homo sapiens) (UniProt P78540).
T2 sequence (whole entry): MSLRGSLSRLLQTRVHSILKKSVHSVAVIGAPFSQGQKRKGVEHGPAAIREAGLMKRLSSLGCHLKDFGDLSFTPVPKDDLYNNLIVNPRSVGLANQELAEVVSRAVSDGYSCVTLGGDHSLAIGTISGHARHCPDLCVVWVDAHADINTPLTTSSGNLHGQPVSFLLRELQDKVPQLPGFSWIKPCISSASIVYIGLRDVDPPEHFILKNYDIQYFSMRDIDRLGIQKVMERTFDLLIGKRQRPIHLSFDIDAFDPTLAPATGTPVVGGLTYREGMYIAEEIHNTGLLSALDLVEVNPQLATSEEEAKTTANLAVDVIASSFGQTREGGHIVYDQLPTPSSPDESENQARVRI
In words: in vitro enzyme assay to detect the production of urea directly proportional to the activity of Arginase II. Note: in the data most compounds retested in dose-response had high values. Format: functional. To be noted: 33.3 µM.

For assay [7], the target named is T3, Proteasome subunit beta (Trypanosoma cruzi) (UniProt O96673).
T3 sequence (whole entry): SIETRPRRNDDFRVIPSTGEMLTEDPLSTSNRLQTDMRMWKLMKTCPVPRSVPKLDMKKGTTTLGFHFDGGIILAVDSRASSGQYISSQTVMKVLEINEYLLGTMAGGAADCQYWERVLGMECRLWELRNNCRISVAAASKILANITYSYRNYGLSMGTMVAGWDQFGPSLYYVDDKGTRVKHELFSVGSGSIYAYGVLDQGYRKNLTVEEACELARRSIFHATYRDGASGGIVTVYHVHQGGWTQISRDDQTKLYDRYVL
The assay can be described thus: Trypanosoma cruzi proteasome chymotrypsin-like activity (TcProtChymo) assay. Note: in the data most compounds retested in dose-response had high values. To be noted: 9.37 µM. In kind it is functional.

The species entered for assay [8] is Homo sapiens. In words: To identify inhibition of the IFN signalling (Jak-Stat) pathway via expression of an eGFP reporter gene under the control of an IFN-stimulated response element (ISRE) containing MxA promoter. In kind it is functional. Conditions: 30 µM. (In general: In a reporter assay the amount or activity of a reporter protein is the signal.)
In assay [9] the target is T4, Tyrosyl-tRNA synthetase, putative (Trypanosoma cruzi (strain CL Brener)) (UniProt Q4DSP6).
T4 sequence (whole entry): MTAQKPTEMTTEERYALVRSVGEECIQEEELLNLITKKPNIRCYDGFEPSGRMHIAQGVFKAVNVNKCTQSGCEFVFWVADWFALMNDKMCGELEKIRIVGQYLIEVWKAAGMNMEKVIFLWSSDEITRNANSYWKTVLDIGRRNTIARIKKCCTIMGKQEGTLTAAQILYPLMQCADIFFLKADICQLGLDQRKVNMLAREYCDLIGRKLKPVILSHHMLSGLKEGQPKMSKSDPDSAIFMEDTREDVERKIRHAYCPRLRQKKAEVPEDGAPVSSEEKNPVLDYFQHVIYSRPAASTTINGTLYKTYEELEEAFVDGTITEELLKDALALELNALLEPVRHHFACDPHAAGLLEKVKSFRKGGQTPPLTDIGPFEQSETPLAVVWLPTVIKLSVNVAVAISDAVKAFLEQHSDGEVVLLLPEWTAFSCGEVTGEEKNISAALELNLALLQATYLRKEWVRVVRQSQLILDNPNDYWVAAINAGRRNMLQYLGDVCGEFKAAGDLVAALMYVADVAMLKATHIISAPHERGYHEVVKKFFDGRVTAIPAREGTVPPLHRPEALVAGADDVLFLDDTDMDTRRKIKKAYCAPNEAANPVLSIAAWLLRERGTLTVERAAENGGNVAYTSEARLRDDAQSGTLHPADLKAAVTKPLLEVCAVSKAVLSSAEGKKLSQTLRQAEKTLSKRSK
In words: Trypanosoma cruzi tyrosyl tRNA synthetase (TcYRS) _High Tyrosine SOP. Note: in the data most compounds retested in dose-response had high values. Format: functional. To be noted: 30 µM.

For assay [10], the target named is T4, Tyrosyl-tRNA synthetase, putative (Trypanosoma cruzi (strain CL Brener)). In words: Trypanosoma cruzi tyrosyl tRNA synthetase (TcYRS) SOP. Format: functional. To be noted: 30 µM.
The target in assay [11] is Chromo domain-containing protein 1 (Saccharomyces cerevisiae (strain ATCC 204508 / S288c) (Baker's yeast)) (UniProt P32657). The assay can be described thus: ScCHD-1 Enzyme Inhibition Assay. Note: in the data most compounds retested in dose-response had high values. To be noted: 30 µM. In kind it is functional.
Chromo domain-containing protein 1 (Saccharomyces cerevisiae (strain ATCC 204508 / S288c) (Baker's yeast)), sequence (P32657 whole entry, the tested form may be a part): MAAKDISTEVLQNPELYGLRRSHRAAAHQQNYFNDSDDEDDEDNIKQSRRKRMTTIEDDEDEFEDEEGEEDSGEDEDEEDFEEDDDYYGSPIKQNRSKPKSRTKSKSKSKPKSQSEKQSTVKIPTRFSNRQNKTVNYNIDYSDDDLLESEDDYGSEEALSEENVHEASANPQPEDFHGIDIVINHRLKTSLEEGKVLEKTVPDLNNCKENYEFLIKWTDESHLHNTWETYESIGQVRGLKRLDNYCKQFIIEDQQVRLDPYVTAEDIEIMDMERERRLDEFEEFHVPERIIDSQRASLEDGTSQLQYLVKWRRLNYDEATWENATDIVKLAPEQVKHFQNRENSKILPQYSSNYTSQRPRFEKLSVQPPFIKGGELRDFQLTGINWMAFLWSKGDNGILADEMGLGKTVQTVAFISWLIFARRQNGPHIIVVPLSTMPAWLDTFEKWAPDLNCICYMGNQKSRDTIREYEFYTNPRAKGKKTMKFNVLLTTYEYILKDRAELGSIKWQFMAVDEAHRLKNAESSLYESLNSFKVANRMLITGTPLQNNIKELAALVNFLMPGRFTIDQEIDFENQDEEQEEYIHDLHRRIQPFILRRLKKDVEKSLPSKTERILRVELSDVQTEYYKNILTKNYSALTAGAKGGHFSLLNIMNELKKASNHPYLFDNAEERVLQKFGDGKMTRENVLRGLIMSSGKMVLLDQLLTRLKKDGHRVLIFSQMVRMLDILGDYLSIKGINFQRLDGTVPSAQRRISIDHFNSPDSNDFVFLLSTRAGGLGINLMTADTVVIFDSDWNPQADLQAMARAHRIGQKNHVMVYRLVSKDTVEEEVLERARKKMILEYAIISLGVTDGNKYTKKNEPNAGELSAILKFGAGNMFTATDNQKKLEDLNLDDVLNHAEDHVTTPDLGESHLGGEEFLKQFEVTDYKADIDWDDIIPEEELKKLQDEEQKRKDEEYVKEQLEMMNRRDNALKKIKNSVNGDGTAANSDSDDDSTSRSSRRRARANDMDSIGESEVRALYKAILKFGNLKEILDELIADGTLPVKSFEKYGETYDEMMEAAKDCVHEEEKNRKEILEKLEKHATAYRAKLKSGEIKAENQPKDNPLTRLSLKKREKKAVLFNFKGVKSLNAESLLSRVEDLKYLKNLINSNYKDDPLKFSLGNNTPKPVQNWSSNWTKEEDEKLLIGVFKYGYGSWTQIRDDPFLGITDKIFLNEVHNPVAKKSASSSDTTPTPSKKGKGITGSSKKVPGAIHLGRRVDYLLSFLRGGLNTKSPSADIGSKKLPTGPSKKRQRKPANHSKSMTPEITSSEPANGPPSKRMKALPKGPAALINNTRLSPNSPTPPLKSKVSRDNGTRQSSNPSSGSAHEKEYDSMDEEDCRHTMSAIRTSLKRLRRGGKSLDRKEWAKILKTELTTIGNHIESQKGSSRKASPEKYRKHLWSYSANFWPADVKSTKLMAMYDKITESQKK

Each structure is given as a SMILES string. For some of these results: Results with a measured potency or affinity are listed apart.

Protein translocase subunit SecA (Escherichia coli (strain K12)), sequence (P10408 whole entry): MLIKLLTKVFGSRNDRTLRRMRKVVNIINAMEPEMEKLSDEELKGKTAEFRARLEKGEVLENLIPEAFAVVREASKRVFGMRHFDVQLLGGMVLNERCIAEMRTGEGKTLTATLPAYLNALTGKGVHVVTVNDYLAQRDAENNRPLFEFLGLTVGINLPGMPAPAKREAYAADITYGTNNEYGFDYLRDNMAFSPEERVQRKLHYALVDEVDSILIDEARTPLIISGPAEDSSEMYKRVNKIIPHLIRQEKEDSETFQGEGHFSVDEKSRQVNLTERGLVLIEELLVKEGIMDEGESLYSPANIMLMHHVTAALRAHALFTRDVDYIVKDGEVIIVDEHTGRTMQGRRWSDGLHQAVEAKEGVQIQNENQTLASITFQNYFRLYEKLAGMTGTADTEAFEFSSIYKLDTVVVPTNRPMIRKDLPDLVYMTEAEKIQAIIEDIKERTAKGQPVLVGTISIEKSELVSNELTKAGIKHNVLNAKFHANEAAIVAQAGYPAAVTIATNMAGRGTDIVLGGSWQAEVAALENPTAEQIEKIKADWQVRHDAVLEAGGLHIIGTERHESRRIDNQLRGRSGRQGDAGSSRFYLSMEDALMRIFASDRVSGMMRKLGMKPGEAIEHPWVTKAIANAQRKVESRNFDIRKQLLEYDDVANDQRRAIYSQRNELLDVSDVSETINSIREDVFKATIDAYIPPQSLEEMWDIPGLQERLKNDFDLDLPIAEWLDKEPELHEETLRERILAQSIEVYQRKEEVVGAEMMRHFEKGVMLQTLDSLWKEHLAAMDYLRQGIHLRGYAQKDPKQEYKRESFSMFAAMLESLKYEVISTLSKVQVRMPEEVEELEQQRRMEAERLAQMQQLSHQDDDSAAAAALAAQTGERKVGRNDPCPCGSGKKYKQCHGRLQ

`CN(Cc1ccsc1)C(=O)c1cc2c([nH]c1=O)CCCC2=O`: the Percent Effect is -3.09% in [1]; 13.5% in assay [2]; -2.3% in assay [3]; 9.82% in assay [4]; -2.32% in assay [5]; -0.185% in assay [6]. Also, the Percent Effect is 16.5% in assay [7]; 3% in assay [8]; 4.95% in assay [9]; 18.3% in [10]; -6.06% in [11].

Turning to `CNc1cncc(C2CCCN2Cc2ccccn2)n1` (stereo unspecified), the Percent Effect in assay [1] is -2.75%; in [2], -4.05%; in [3], 3.64%; in assay [4] it was 7.85%; in assay [5], 2.37%; in [6], 1.62%. For the same compound, the Percent Effect in assay [7] was 29.5%; in assay [8] it was -2.5%; in assay [9], 9.68%; in assay [10], 9.09%; in assay [11] it was -18.3%.

As for `N#CC(Sc1nnnn1C1CCOCC1)C1CCCCC1` (stereo unspecified), the Percent Effect in assay [1] is -4.28%; in [2], 2.67%; in assay [3] it was 0.0297%; in [4], 9.31%; in [5] it was -5.55%; in [6], 0.521%. For the same compound, the Percent Effect was 7.32% in [7]; -0.799% in assay [8]; 3.83% in assay [9]; 6.17% in assay [10]; -4.6% in assay [11].

With `CC(C)(C)c1ncc(C(=O)NCCNC(=O)c2ccccc2)s1`, the Percent Effect in assay [1] was -3.42%; in [2], 21.1%; in assay [3], -4.68%; in assay [4] it was 1.92%; in assay [5] it was -3.64%; in [6] it was 0.36%. The Percent Effect is 10.7% in [7]; 12.2% in assay [8]; 7.39% in [9]; 18.5% in [10]; -4.66% in assay [11].

Turning to `CCS(=O)(=O)N1CCC[C@]2(C(=O)N(C)C)CN(c3ccccn3)C[C@@H]2C1`, the Percent Effect in [1] is -6.08%; in [2], 5.33%; in [3], 2.98%; in [4] it was 0.0913%; in assay [5], 4.05%; in assay [6] it was -50%. Besides, the Percent Effect in [7] was 10.1%; in assay [8], -17%; in assay [9] it was 3.12%; in assay [10] it was 12.5%; in [11], -5.8%.

`Cc1cnn(C2CCCN(C(=O)c3ccc(N(C)C)nn3)C2)c1` (stereo unspecified): the Percent Effect is -3.44% in assay [1]; 15.6% in assay [2]; 1.44% in assay [3]; -3.44% in assay [4]; -5.62% in [5]; -2.85% in [6]. Besides, the Percent Effect in [7] was -1.01%; in assay [8], 33.7%; in assay [9], 4.85%; in assay [10], 12.2%; in assay [11], -8.48%.

As to `Clc1ccc(CN2CCCC(Cn3cncn3)C2)c2ncccc12` (stereo unspecified), the Percent Effect in assay [1] was -5.66%; in assay [2], -7.79%; in assay [3], -0.804%; in assay [4], 1.38%; in assay [5], 0.688%; in [6], -1.38%. Also, the Percent Effect in [7] is 12%; in assay [8] it was -2.35%; in assay [9], 4.3%; in assay [10], 3.7%; in assay [11], 3.92%.

Take `O=C(C1CCS(=O)(=O)C1)N1CCN(c2cnccn2)CC1` (stereo unspecified): the Percent Effect in assay [1] was -5.3%; in [2] it was 16.2%; in assay [3], -5.15%; in assay [4], -2.95%; in assay [5] it was -7.52%; in assay [6] it was 0.185%. The Percent Effect in assay [7] is 6.46%; in assay [8], 14.3%; in [9] it was 5.94%; in assay [10], 15.8%; in assay [11], -4.21%.

`CCn1ncc2c1CCCC2NCc1ccc(OC)c(C)c1` (stereo unspecified): the Percent Effect is -7.95% in [1]; 12.7% in assay [2]; -10.6% in [3]; 11.1% in assay [4]; 7.08% in [5]; -3.42% in assay [6]. In addition, the Percent Effect in assay [7] is 1.23%; in assay [8] it was 0.115%; in assay [9], 4.43%; in [10] it was 16.5%; in assay [11], -6.17%.

Take `O=S(=O)(c1cccnc1)N1CCN(CCn2ccnc2)CC1`: the Percent Effect in assay [1] was -4.58%; in assay [2], 5.48%; in [3], -1.26%; in [4], 0.536%; in [5] it was -8.81%; in assay [6], -0.455%. The Percent Effect in [7] was 11.7%; in [8] it was -0.863%; in [9] it was 5.38%; in [10], 12.5%; in assay [11] it was -5.5%.

In the case of `Cc1nc(C)n(CC2CCCN(Cc3nnc(-c4ccco4)o3)C2)n1` (stereo unspecified), the Percent Effect is -3.02% in [1]; 0% in [2]; 11.3% in [3]; -2.45% in [4]; 3.02% in assay [5]; 3.55% in assay [6]. For the same compound, the Percent Effect was 3.74% in [7]; 4.98% in [8]; 5.32% in [9]; 5.2% in assay [10]; -1.67% in [11].
